# Test results reported in ChEMBL document CHEMBL3433997, “St. Jude Leishmania screening dataset” (2016).
# Legend:
# Assay type in all cases: functional
# [1] = molecular target: Solute carrier family 2, facilitated glucose transporter member 1 (Homo sapiens) (UniProt P11166); test: ST_JUDE_LEISH: Cytotoxicity at 2uM final concentration against transgenic Leishmania Mexicana promastigotes LmGLUT1 that are glucose transport deficient and complemented with the human glucose transporter GLUT1. Activity is measured by DNA content using SYBR green in vitro
# Sequence of Solute carrier family 2, facilitated glucose transporter member 1 (Homo sapiens) (P11166 whole entry): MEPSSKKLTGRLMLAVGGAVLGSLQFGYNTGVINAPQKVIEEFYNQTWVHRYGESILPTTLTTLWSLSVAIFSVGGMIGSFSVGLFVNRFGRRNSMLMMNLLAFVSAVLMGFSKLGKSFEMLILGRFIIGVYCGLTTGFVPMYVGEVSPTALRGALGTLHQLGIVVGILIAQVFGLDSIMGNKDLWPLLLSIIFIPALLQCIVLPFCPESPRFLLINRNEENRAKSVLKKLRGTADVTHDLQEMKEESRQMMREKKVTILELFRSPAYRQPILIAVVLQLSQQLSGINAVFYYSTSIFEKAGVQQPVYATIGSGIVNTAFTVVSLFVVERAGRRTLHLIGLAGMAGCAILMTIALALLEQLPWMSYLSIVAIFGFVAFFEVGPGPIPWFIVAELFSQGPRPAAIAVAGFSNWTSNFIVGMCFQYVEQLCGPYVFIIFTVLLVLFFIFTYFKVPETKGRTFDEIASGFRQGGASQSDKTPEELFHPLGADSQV
# [2] = molecular target: Hexose transporter 1 (Plasmodium falciparum) (UniProt O97467); test: ST_JUDE_LEISH: Cytotoxicity at 2uM final concentration against transgenic Leishmania Mexicana promastigotes LmPfHT that are glucose transport deficient and complemented with the Plasmodium falciparum hexose transporter. Activity is measured by DNA content using SYBR green in vitro
# [3] = molecular target: Glucose transporter (Leishmania mexicana) (UniProt O61059); test: ST_JUDE_LEISH: Cytotoxicity at 2uM final concentration against transgenic Leishmania Mexicana promastigotes LmGT2 that are glucose transport deficient and complemented with the L. Mexicana glucose transporter 2. Activity is measured by DNA content using SYBR green in vitro
Compound,inhibition [1],inhibition [2],inhibition [3]
O=C1COC(c2ccccc2)(c2ccccc2)CN1CC1CCN(Cc2ccc(O)cc2Cl)C1 (centres undefined),3.1%,1.71%,2.56%
COc1cc(-c2nc3c4ccccc4c4ccccc4c3[nH]2)cc(OC)c1OC,1.82%,1.28%,1.58%
COc1ccc(CN2CCC(CNC(C)c3cccc4ccccc34)CC2)cc1 (centres undefined),7.32%,12.7%,5.96%
CC1CCC2(CC1)NC(N)=NC(=N)N2OCCCCCCCCO (centres undefined),6.99%,4.43%,2.52%
O=C1CCCN1CCCNCc1ccc(-c2ccc(-c3nc4cc(F)ccc4[nH]3)cc2)cc1,11.9%,13.3%,12.3%
O=C(CSc1nnc(O)n1Cc1ccccc1)Nc1ccccc1-c1ccccc1,5.26%,6.12%,5.02%
O=C(Nc1ccccc1)Nc1ccc(-n2ccc(C(F)(F)F)n2)cc1,2.55%,2.63%,-0.06%
Cc1cnc(Nc2cccc(CCN3CCOCC3)c2)nc1NC(C)C,9.35%,9.73%,2.69%
Fc1ccc2[nH]c(-c3cccc(-c4ccc(CN5CCN(CCN6CCOCC6)CC5)cc4)c3)nc2c1,1.26%,1.68%,1.79%
Nc1nccc2ccc(-c3cccnc3)cc12,3.94%,5.14%,4.83%
Cc1cc(=NN=Cc2ccccc2)c2cc(C(F)(F)F)ccc2[nH]1,8.02%,8.87%,6.17%
COc1ccc2nccc([C@@H](O)CN3CCC(NCC4COc5ccccc5O4)CC3)c2c1 (some centres undefined),7.53%,8.69%,1.37%
N#Cc1cncc(-c2nc3c(N4CCN(c5cnccn5)CC4)cccc3n2CCNCc2ccccc2)c1,2.77%,1.47%,-3.33%
CC(=O)Nc1ccc(CN2Cc3ccc(NC(=O)Nc4ccc(Oc5ccccc5)cc4)cc3C2)s1,1.61%,-0.21%,1.94%
COc1cc2nc(N3CCC(CNC(=O)c4cccc5cc[nH]c45)CC3)nc(N)c2cc1OC,6.26%,4.21%,5.67%
O=[N+]([O-])c1ccc2c(c1)c1ccccc1n2Cc1ccccc1O,0.12%,1.04%,-2.69%
Cc1cc(CN2CC[C@H](NC(=O)c3ccc(Cl)c(Cl)c3)C2)ccc1OCCCN(C)C,-2.61%,-3.17%,-2.57%
CN1CCN(CC(=O)Nc2ccc(-c3csc(-c4nc5ccccc5[nH]4)c3)cc2)CC1,-0.59%,0.35%,-2.28%
